Data as given in PubChem BioAssay (NCATS).
Records with an inconclusive call do not appear. Activity calls are given as the source filed them. Unless noted, calls follow the shape of the dose curve; as a rule, active = well fitted curve in the direction sought with a large enough effect; inconclusive = small, poorly fitted or top-dose-only effect, or another doubt; inactive = no such curve, though single readings can be large; an effect the other way counts as inactive or inconclusive.

What was measured:
[1] = target: Furin (Homo sapiens) (UniProt P09958); experiment: Furin counterscreen qHTS for Zika virus inhibitors (AID 1347149); also: nearly all actives have a fitted effect of over 70% in size; also: potency is read from the fitted curve at half-maximal effect
Chain of Furin (Homo sapiens) (P09958 whole entry, looked up): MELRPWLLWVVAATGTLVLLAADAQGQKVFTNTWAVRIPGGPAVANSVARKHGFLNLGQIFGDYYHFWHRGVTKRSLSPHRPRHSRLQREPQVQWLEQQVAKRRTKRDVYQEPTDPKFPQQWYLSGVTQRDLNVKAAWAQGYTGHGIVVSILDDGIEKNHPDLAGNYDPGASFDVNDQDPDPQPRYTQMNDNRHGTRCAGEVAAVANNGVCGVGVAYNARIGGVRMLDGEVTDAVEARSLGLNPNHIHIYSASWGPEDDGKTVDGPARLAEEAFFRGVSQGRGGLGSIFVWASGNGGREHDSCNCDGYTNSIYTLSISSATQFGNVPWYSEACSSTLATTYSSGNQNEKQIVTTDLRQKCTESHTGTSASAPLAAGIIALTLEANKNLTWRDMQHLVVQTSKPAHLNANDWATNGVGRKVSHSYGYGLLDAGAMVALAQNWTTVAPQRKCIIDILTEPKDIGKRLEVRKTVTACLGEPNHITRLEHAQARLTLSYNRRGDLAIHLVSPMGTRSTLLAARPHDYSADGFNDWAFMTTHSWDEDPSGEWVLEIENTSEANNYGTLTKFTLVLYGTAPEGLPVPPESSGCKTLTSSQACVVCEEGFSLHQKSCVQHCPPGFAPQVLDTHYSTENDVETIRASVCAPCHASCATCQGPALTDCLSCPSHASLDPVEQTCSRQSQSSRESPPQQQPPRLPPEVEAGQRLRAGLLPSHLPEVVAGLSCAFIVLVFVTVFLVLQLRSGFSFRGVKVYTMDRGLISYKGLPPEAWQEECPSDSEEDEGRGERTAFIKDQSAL
How it was run: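 Counterscreen measures cleavage of 2 microM BOC-RVRR-AMC, below its ~15 microM Km, by 5 nM full-length human furin at pH 7.0 after a 15-min compound preincubation. Inhibition derives from the 15-min fluorescence increase at 37C.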

[2] = test system: Zika virus NS2B-NS3 protease (linked construct); experiment: Confirmatory screen NINDS AMC qHTS for Zika virus inhibitors (AID 1347152); also: potency is read from the fitted curve at half-maximal effect; nearly all actives have a fitted effect of over 70% in size
How it was run: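 Enzyme (1 nM, linked construct) was preincubated with compound for 15 minutes at room temperature in 10 mM Tris-HCl pH 8.0 with 0.01% Tween 20. Bz-Nle-Lys-Arg-Arg-AMC was then added to 10 microM, and AMC fluorescence was recorded immediately and after 15 minutes.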

[3] = test system: Zika virus NS2B-NS3 protease (unlinked complex); experiment: Confirmatory screen GU AMC qHTS for Zika virus inhibitors (AID 1347153); also: potency is read from the fitted curve at half-maximal effect; nearly all actives have a fitted effect of over 70% in size
How it was run: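 Noncovalent NS2B hydrophilic domain/NS3 protease complex (25 nM) in 10 mM Tris-HCl pH 8.0, 0.01% Tween 20 was preincubated 15 min at room temperature with compounds. Then 10 µM AMC substrate (Km 18.3 µM) was added; fluorescence was read over 15 min and fitted to a 4-parameter Hill equation.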

[4] = ZIKV-mCherry secondary qHTS for Zika virus inhibitors (AID 1347158); also: top concentration of the series differs between compounds
How it was run: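 Percent infection is the share of Hoechst-identified Vero nuclei with mCherry signal above 450 RFU (3 SD over negative controls). Cells were infected with recombinant ZIKV-mCherry at MOI 1 after compound addition and imaged 48–72 h later.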

[5] = test system: Zika virus NS2B-NS3 protease (linked); experiment: 384 well plate NINDS AMC confirmatory qHTS for Zika virus inhibitors (AID 1347163); also: nearly all actives have a fitted effect of over 50% in size; also: potency is read from the fitted curve at half-maximal effect
How it was run: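 Fluorescence at 355/460 nm was read after 25 minutes of cleavage of 30 microM Ac-VKTGKR-AMC at room temperature, in the dark. Before substrate addition, compounds (up to 1 mM final) sat ~15 minutes with 5, 30 or 60 nM linked protease. Signals were normalized to no-enzyme and no-inhibitor wells.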

[6] = test system: Zika virus NS2B-NS3 protease (linked construct); experiment: 384 well plate NINDS Rhodamine confirmatory qHTS for Zika virus inhibitors (AID 1347164);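 also: fluorescence from protease cleavage of Ac-LKRR-rhodamine 110 substrate; potency is read from the fitted curve at half-maximal effect; nearly all actives have a fitted effect of over 65% in size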
How it was run: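 Enzyme (final 5/30/60 nM) + cpd (DMSO), ~15 min; add Ac-LKRR-Rd 10 microM final; 25 min RT, dark; FI ex 485/em 538; normalized to no-enzyme, no-inhibitor ctrls; aprotinin intraplate ctrl.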

[7] = Tertiary RLuc qRT-PCR qHTS assay for Zika virus inhibitors (AID 1347169); also: potency is read from the fitted curve at half-maximal effect; nearly all actives have a fitted effect of over 55% in size
How it was run: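 Vero, 1,000 cells/well, o/n 37 C; cpd pinned in DMSO; ZIKV-RLuc Cambodian, MOI 1-2, 48-72 h 37 C; live-cell RLuc substrate, lum read at 1-1.5 h.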

[8] = target: Glucocorticoid receptor (Homo sapiens) (UniProt P04150); experiment: GR-GFP Redistribution (AID 450;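 active = compounds whose dose series gives a full or clear partial fitted curve of increased nuclear translocation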; also: potency is read from the fitted curve at half-maximal effect); conditions: U2OS GR-GFP nuclear translocation, laser cytometry, 2 h
Chain of Glucocorticoid receptor (Homo sapiens) (P04150 whole entry, looked up, the tested form may be a part): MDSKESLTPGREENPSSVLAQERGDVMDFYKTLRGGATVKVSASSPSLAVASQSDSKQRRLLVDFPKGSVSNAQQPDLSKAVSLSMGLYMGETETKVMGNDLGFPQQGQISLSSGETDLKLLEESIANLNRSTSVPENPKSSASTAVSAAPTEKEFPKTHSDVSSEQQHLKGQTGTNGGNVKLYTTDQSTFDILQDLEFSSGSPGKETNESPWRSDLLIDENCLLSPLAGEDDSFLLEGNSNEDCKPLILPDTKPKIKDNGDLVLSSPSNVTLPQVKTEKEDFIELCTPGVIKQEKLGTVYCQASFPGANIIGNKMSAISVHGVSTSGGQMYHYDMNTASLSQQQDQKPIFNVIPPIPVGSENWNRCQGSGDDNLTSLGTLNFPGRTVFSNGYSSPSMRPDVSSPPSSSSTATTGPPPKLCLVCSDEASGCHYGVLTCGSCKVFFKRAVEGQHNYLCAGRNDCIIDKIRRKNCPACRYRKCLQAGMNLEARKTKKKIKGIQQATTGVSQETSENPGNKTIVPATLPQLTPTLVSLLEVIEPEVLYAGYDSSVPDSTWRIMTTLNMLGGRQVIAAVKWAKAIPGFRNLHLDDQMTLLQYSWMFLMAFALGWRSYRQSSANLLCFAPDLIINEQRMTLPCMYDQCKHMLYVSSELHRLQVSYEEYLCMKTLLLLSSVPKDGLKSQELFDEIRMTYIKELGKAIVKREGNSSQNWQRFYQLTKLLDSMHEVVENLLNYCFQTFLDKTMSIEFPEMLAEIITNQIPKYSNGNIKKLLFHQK

[9] = target: Glucocorticoid receptor (Homo sapiens) (UniProt P04150); experiment: GR-EFC Redistribution (AID 451; calls by dose curve; also: potency is read from the fitted curve at half-maximal effect); conditions: CHO-K1 GR-EFC translocation, beta-gal luminescence, 2 h
How it was run: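 CHO-K1 cells expressing nuclear EA and GR-ED fragments of b-gal; compounds titrated up to 46 uM final, 2 h at 37 C. GR nuclear translocation read as complemented b-gal luminescence after 1 h RT detection.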

[10] = target: Mitogen-activated protein kinase 10 (Mus musculus) (UniProt Q61831); experiment: JNK3 AlphaScreen Assay (AID 530; active = well fitted curve in either direction with a large enough effect, not every such curve was filed as active;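 also: kinase came from lysate of stimulated human HepG2 cells; signal reports phosphorylation of biotinylated GST-cJun 1-79 at Ser73 with 10 µM ATP; series mostly up to about 57 µM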)
How it was run: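 Activity was read by AlphaScreen after JNK3-containing HepG2 lysate (cytokine pre-activated) phosphorylated biotinylated GST-cJun with 10 uM ATP at room temperature. Phospho-Ser73 cJun antibody with Protein-A acceptor beads provided detection.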

[11] = target: 3',5'-cyclic-AMP phosphodiesterase 4B (Homo sapiens) (UniProt Q07343); experiment: qHTS Assay for Inhibitors of PDE-IV (AID 607; active = well fitted activation curve with a large enough effect in the main read-out, with a control signal flat, not every such curve was filed as active)
How it was run: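 ACTOne HEK293 cells carry a modified cAMP-gated CNG channel and express endogenous PDE4; plated 1000 cells/well, compounds up to 22.9 uM final. Membrane-potential dye fluorescence (ex 535/em 590) was read; parental cells received 10 uM forskolin + 100 uM RO 20-1724.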

[12] = target: Ubiquitin carboxyl-terminal hydrolase 1 (Homo sapiens) (UniProt O94782); experiment: Inhibitors of USP1/UAF1: Pilot qHTS (AID 504865); also: potency is read from the fitted curve at half-maximal effect; nearly all actives have a fitted effect of over 35% in size
Chain of Ubiquitin carboxyl-terminal hydrolase 1 (Homo sapiens) (O94782 whole entry, looked up): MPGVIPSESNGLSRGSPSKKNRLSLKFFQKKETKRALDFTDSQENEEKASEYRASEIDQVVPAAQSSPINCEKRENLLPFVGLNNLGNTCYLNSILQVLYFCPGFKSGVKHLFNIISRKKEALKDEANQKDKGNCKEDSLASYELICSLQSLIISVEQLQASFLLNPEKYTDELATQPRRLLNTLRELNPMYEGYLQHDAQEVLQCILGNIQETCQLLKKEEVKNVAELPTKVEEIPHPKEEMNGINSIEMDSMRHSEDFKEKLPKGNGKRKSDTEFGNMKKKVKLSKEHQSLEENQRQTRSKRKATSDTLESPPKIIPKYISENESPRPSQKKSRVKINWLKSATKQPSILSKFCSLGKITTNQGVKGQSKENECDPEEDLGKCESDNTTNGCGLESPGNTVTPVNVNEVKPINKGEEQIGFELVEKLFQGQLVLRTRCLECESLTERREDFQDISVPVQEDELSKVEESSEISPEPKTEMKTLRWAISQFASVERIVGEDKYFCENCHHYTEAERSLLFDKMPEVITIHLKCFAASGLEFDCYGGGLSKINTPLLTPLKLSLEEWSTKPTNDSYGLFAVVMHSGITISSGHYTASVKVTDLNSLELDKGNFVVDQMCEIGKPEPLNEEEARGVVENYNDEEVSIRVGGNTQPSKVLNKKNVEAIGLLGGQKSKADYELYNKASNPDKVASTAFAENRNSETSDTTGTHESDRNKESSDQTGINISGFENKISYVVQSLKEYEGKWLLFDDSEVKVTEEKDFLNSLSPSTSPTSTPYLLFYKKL
How it was run: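 In 50mM HEPES pH 7.8 containing 0.5mM EDTA, 1mM TCEP, 0.1 mg/ml BSA and 0.01% Tween-20, 1nM USP1/UAF1 is exposed to compound for 15 min, then Ub-Rho (150nM final) is added and fluorescence is read over time.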

[13] = target: DNA dC->dU-editing enzyme APOBEC-3G (Homo sapiens) (UniProt Q9HC16); experiment: qHTS for inhibitors of Vif-A3G interactions: Validation (AID 588379)
Chain of DNA dC->dU-editing enzyme APOBEC-3G (Homo sapiens) (Q9HC16 whole entry, looked up): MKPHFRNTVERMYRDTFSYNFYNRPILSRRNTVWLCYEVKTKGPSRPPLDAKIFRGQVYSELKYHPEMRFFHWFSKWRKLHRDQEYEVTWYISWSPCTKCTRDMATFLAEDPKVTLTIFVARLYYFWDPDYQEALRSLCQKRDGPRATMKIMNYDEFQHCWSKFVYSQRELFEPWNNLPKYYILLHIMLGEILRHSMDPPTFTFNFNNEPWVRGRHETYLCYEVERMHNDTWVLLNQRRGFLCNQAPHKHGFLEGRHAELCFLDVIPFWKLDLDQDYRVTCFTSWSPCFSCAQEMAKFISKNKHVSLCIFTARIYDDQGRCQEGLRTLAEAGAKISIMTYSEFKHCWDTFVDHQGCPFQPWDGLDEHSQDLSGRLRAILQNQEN
How it was run: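 Yellow fluorescence (Ex 488, Em 500-530) of Vif-coexpressing HeLa A3G-eYFP cells, scanned by Acumen cytometer, reports blocked A3G degradation. Cells plated at 700/well overnight at 37 deg C before compound addition, then a further overnight compound incubation at 37 deg C.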

[14] = test system: Zika virus NS2B-NS3 protease; experiment: Primary screen GU AMC qHTS for Zika virus inhibitors (AID 1347154); also: potency is read from the fitted curve at half-maximal effect; nearly all actives have a fitted effect of over 70% in size
How it was run: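 Unlinked Zika NS2B hydrophilic domain–NS3 protease complex at 25 nM in 10 mM Tris-HCl pH 8.0, 0.01% Tween 20, with an AMC peptide substrate. Fluorescence change (340/450 nm) over 15 min at room temperature, normalized to controls, fitted to 4-parameter Hill.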

[15] = Vero cells viability qHTS for Zika virus inhibitors (AID 1347167)
How it was run: (§1)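 qHTS titration; 24-48 h compound exposure, 37 degrees C/5% CO2; DMEM, 4% FBS; CellTiter Glo ATP luminescence.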

[16] = HepG2 cells viability qHTS for Zika virus inhibitors (AID 1347168)
How it was run: as §1

[17] = Primary qHTS for small molecule stabilizers of the endoplasmic reticulum resident proteome: Secreted ER Calcium Modulated Protein (SERCaMP) assay (AID 1508630)
How it was run: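 The SH-SY5Y reporter protocol was run at 3 concentrations up to 38.3 uM (primary) or 11 concentrations (follow-up): 16 h compound, 100 nM thapsigargin for 4 h, then extracellular luciferase luminescence.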

[18] = target: Rap guanine nucleotide exchange factor 3 (Homo sapiens) (UniProt O95398); experiment: Confirmatory qHTS for antagonist of cAMP-regulated guanine nucleotide exchange factor 3 (EPAC1) (AID 1645880); also: potency is read from the fitted curve at half-maximal effect; nearly all actives have a fitted effect of over 55% in size
Chain of Rap guanine nucleotide exchange factor 3 (Homo sapiens) (O95398 whole entry, looked up): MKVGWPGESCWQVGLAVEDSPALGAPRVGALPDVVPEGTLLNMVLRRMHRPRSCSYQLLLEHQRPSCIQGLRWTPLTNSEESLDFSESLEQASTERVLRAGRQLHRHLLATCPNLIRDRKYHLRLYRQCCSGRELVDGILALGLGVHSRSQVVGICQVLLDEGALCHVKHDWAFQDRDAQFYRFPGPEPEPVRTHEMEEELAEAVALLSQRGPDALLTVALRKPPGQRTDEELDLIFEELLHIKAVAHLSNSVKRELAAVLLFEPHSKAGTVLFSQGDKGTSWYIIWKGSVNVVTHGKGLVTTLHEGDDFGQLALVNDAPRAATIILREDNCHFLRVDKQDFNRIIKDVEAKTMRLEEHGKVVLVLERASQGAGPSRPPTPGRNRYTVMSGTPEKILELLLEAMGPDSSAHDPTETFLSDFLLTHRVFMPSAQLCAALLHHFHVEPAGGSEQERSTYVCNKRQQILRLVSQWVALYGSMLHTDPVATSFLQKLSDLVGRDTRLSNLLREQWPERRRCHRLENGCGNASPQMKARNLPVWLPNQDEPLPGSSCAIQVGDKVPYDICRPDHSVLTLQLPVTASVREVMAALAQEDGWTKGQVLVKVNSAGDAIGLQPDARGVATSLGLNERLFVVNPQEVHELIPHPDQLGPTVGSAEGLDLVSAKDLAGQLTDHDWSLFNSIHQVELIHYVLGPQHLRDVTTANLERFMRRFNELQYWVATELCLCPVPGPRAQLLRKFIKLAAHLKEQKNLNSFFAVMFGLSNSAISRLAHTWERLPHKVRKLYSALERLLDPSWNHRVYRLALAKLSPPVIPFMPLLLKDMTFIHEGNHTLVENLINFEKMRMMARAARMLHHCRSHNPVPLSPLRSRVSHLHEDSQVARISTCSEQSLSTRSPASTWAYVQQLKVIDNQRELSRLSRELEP
How it was run: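 Released BODIPY-GDP fluoresces less than Rap1-bound BODIPY-GDP; the signal is followed at 480/540 nm at 5-min intervals over 30 min, after 5 min at room temperature. Reactions contain 100 nM EPAC1, 250 nM RAP1B-BODIPY-GDP and 50 uM GDP; results are normalized to ATA and DMSO.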

[19] = target: Rap guanine nucleotide exchange factor 3 (Homo sapiens) (UniProt O95398); experiment: Confirmatory qHTS for agonist of cAMP-regulated guanine nucleotide exchange factor 3 (EPAC1) (AID 1645881);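 also: EPAC1 catalysed release of BODIPY-GDP from Rap1B seen as fluorescence loss; nearly all actives have a fitted effect of over 75% in size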
[20] = target: Rap guanine nucleotide exchange factor 4 (Homo sapiens) (UniProt Q8WZA2); experiment: Confirmatory qHTS for agonist of cAMP-regulated guanine nucleotide exchange factor 4 (EPAC2) (AID 1645884);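 also: nucleotide exchange releases bodipy-GDP from Rap1 and this lowers its fluorescence; nearly all actives have a fitted effect of over 65% in size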
Chain of Rap guanine nucleotide exchange factor 4 (Homo sapiens) (Q8WZA2 whole entry, looked up): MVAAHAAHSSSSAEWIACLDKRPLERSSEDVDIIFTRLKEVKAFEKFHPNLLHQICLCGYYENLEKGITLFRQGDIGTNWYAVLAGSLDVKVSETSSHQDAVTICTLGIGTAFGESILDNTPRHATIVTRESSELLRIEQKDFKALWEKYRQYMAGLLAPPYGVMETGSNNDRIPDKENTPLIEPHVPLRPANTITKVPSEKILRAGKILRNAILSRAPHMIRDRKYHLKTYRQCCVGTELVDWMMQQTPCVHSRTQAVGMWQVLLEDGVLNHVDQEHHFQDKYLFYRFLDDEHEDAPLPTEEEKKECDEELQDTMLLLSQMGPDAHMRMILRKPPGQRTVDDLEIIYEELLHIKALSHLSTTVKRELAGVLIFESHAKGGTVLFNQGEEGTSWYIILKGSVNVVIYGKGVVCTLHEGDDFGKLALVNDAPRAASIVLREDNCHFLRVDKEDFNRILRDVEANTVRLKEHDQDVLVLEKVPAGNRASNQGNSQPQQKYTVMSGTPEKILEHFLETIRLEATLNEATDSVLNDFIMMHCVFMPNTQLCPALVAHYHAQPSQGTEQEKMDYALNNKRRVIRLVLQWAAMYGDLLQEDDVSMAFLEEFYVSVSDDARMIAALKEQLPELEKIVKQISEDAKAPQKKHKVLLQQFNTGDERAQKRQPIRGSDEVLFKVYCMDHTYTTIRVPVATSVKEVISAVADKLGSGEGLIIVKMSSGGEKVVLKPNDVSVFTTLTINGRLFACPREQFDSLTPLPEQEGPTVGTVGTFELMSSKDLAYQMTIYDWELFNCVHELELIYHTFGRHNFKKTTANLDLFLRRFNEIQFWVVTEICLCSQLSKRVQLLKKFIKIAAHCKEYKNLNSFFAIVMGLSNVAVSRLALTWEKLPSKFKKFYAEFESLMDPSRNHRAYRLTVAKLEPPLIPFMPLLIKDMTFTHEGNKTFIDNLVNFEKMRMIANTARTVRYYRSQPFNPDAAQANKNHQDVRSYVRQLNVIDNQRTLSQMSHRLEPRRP

[21] = target: Rap guanine nucleotide exchange factor 4 (Homo sapiens) (UniProt Q8WZA2); experiment: Confirmatory qHTS for antagonist of cAMP-regulated guanine nucleotide exchange factor 4 (EPAC2) (AID 1645885); also: potency is read from the fitted curve at half-maximal effect; nearly all actives have a fitted effect of over 25% in size

Measured: Potency

O=[S+]([O-])([O-])c1ccc2c(c1)cc([S+](=O)([O-])[O-])c1nn(-c3ccc(/C=C/c4ccc(-n5nc6c([S+](=O)([O-])[O-])cc7cc([S+](=O)([O-])[O-])ccc7c6n5)cc4[S+](=O)([O-])[O-])c([S+](=O)([O-])[O-])c3)nc12
inactive: [1] | [4] | [5]
active: [2] 49.4 µM | [3] 49.4 µM | [6] 11.2 µM | [7] 6.58 µM

CC1(COc2ccc(C[C@H]3SC(=O)NC3=O)cc2)CCCCC1
inactive: [8] > 46 µM | [9] > 46 µM | [10] | [11] | [13] | [1] | [15] | [16] | [17] | [19] | [20]
active: [12] 79.4 µM | [2] 19.2 µM | [3] 21.5 µM | [14] 11.9 µM | [18] 55.9 µM | [21] 49.4 µM

O=C(O)Cn1ccc2cc(OCc3cccc(-c4cccc(C(F)(F)F)c4)c3)cnc21
active: [1] 63.9 µM | [2] 56.9 µM | [3] 40.3 µM | [5] 141 µM | [6] 28.2 µM | [7] 30.2 µM
inactive: [4]

O=C(OCc1cc(=O)n2c3c(sc2n1)CCCC3)c1cccc(NC(=O)c2ccccc2F)c1
active: [1] 59.1 µM
